In PubChem BioAssay:
Results filed as inconclusive are left out. The source made the active and inactive calls. Unless noted, no rule for the calls is given here.

Key:
[1] = stimulators of insulin release from INS-1E, primary screen, cell-based, 5 mM glucose, NPC library (AID 1117329;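 active = compound raises insulin release from rat beta cells at 5 mM glucose, no numeric limit stated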); settings: rat INS-1E insulin secretion, at 10 µM, stronger effect = higher value
[2] = growth inhibition of GSK3B-pretreated HCT116 cells – cell-based, CellTiter-Glo, 0.2 to 20 µM (AID 1117336;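 active = compounds lowering colon cancer cell viability after pretreatment blocking the GSK3B kinase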); settings: HCT116 viability after GSK3B inhibitor, at 20 µM, stronger effect = higher value
[3] = inhibition of endothelial tube formation, primary screen, imaging, VEGF stimulated, CD31 staining, tube area, NPC library (AID 1117340;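 active = compound that reduces growth-factor-driven endothelial tube area in a mixed cell culture, no cutoff stated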); settings: VEGF-stimulated ADSC/ECFC co-culture, at 10 µM, stronger effect = higher value
[4] = GLP1 release stimulators, primary, NCI-H716, NPC library (AID 1117341;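 active = compound raises GLP1 secretion from the human gut endocrine cells, with no numeric limit stated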); settings: NCI-H716 cells, at 10 µM, stronger effect = higher value
[5] = HCT116 colon cancer cell growth inhibition, primary screen, CellTiter-Glo luminescence, NPC library (AID 1117342;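 active = compounds that lower survival of HCT116 colon cancer cells in the luminescence readout, no numeric limit stated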); settings: at 20 µM (top of the series)
[6] = reduced SW480 viability measured with CellTiter-Glo, NPC library, primary (AID 1117343;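 active = compounds that lower viability of the colon cancer cells in the luminescence readout, with no numeric limit stated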); settings: CellTiter-Glo luminescence; at 20 µM (top of the series)
[7] = NPC library primary testing for decreased DLD-1 cell viability via CellTiter-Glo (AID 1117346;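 active = compounds that lower survival of DLD-1 colon cancer cells in the luminescence readout, no cutoff given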); settings: DLD-1 viability, CellTiter-Glo luminescence; at 20 µM (top of the series)
[8] = modulation of C. elegans fzo-1 (AID 1259413);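 also: fzo-1 mutant C. elegans worms in liquid wells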; settings: C. elegans fzo-1 modulator screen, mean read-out; stronger effect = higher value
[9] = EMT-state selective cytotoxicity in co-culture – imaging, PC-3E GFP, TEM4-18 mCherry, primary screen (AID 1345086;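 active = compounds killing one labelled cell type while sparing the other, by normalised counts and ratio limits, not self-fluorescent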;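 as to all read-outs here: cells exposed to compound for 72 h before imaging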;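 as to red/green cell ratio (normalised): normalised mesenchymal count divided by normalised epithelial count so high means epithelial killing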); settings: PC-3E GFP / TEM4-18 mCherry co-culture, imaging cell counts, at 1 µM; for red/green cell ratio (normalised): actives lie on both sides, counts scaled to control wells, 1 = unselective
[10] = system: Aerobactin synthetase IucA (Klebsiella pneumoniae); assay: inhibition of K. pneumoniae IucA enzyme – biochemical, Tocris library, absorbance (AID 1345561); settings: purified IucA enzyme assay, absorbance (OD) read-out; stronger effect = lower value;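 tested at 8 µM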;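 also: 100% = enzyme without compound and 0% = no enzyme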
[11] = viability loss in pontine glioma line – cell-based, SU-DIPG-XVII, MIPE5.0, CellTiter-Glo, qHTS, dose response (AID 1347060; cut-off not given, nearly all actives have AC50 up to about 26 µM); settings: CellTiter-Glo ATP luminescence
[12] = viability loss in pontine glioma line – cell-based, SU-DIPG-XIII, MIPE4.0, CellTiter-Glo, qHTS, dose response (AID 1347061; cut-off not given, nearly all actives have AC50 up to about 37 µM;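 also: cells exposed to compound for 48 hours before readout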); settings: CellTiter-Glo ATP luminescence
[13] = viability loss in pontine glioma line – cell-based, JHH-DIPG-1, MIPE4.0, CellTiter-Glo, qHTS, dose response (AID 1347062; cut-off not given, nearly all actives have AC50 up to about 27 µM); settings: JHH-DIPG-1 viability, CellTiter-Glo ATP luminescence
[14] = viability loss in pontine glioma line – cell-based, SU-DIPG-IV, MIPE4.0, CellTiter-Glo, qHTS, dose response (AID 1347063; cut-off not given, nearly all actives have AC50 up to about 30 µM;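 also: compound exposure lasted 48 hours before the viability readout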); settings: CellTiter-Glo ATP luminescence
[15] = viability loss in pontine glioma line – cell-based, SU-DIPG-XIII, MIPE5.0, CellTiter-Glo, qHTS, dose response (AID 1347064; cut-off not given, nearly all actives have AC50 up to about 23 µM); settings: CellTiter-Glo ATP luminescence
[16] = measured here: epithelial PC-3E GFP cell survival
[17] = measured here: mesenchymal TEM4-18 mCherry cell survival

| Compound | insulin secretion stimulation [1] | viability decrease [2] | tube area decrease [3] | GLP1 secretion stimulation [4] | inhibition of viability [5] | viability decrease (inhibition) [6] | viability decrease (inhibition) [7] | mean signal [8] | red/green cell ratio (normalised) [9] | normalised cell number [9, 16] | normalised cell number [9, 17] | remaining activity [10] | outcome [11] | outcome [12] | outcome [13] | outcome [14] | outcome [15] |
| --- | --- | --- | --- | --- | --- | --- | --- | --- | --- | --- | --- | --- | --- | --- | --- | --- | --- |
| OCCOCCN1CCN(C2=Nc3ccccc3Sc3ccccc32)CC1 | 2.8% (inactive) | -12.8% (inactive) | 18.9% (inactive) | 2.3% (inactive) | 10.6% (inactive) | 14% (inactive) | 7.8% (inactive) | 248 (inactive) | 0.87 (inactive) | 1.08 | 0.94 |  |  |  |  |  |  |
| CCCN1CCCC[C@H]1C(=O)Nc1c(C)cccc1C | 31% (active) | -8% (inactive) | -2.1% (inactive) | 3.3% (inactive) | 3.1% (inactive) | -17% (inactive) | 6.9% (inactive) | 274 (inactive) |  |  |  |  |  |  |  |  |  |
| CC(=O)Nc1ccc(CC(=O)O)cc1 | -2.2% (inactive) | -4.5% (inactive) | 12.1% (inactive) | 0.9% (inactive) | -11% (inactive) | 16.5% (inactive) | -2.4% (inactive) | 292 (inactive) |  |  |  |  |  |  |  |  |  |
| O=C1c2cccc3c2[C@H](CCC3)CN1[C@@H]1CN2CCC1CC2 | 2.7% (inactive) | 19.7% (inactive) | -6.9% (inactive) | -4.5% (inactive) | 42% (inactive) | 31% (inactive) | 29.6% (inactive) | 244 (inactive) |  |  |  |  |  |  |  |  |  |
| C[C@H](NC(CCc1ccccc1)C(=O)O)C(=O)N1CCC[C@H]1C(=O)O (stereo partly drawn) | 0.1% (inactive) | -6.3% (inactive) | -8% (inactive) | 1.4% (inactive) | 2.7% (inactive) | -8.4% (inactive) | -2.7% (inactive) | 226 (inactive) |  |  |  |  |  |  |  |  |  |
| COC(=O)C1=C(C)NC(C)=C(C(=O)OCC(C)C)C1c1ccccc1[N+](=O)[O-] (stereo not drawn) | 1.25% (inactive) | 102% (active) | 15.6% (inactive) | 1.3% (inactive) | 97.8% (active) | 122% (active) | 86.2% (active) | 228 (inactive) | 0.97 (inactive) | 1.11 | 1.08 |  |  |  |  |  |  |
| CC(Oc1c(Cl)cccc1Cl)C1=NCCN1 (stereo not drawn) | 2.3% (inactive) | -16.2% (inactive) | -28.5% (inactive) | -2.9% (inactive) | 31.3% (inactive) | 12.5% (inactive) | 61.6% (active) | 295 (inactive) | 1.37 (inactive) | 0.85 | 1.17 |  |  |  |  |  |  |
| CN(C)CC[C@@H](c1ccc(Br)cc1)c1ccccn1 | 81.9% (active) | -41.6% (inactive) | -18.3% (inactive) | 1.6% (inactive) | 27.2% (inactive) | 30.9% (inactive) | 10.2% (inactive) | 234 (inactive) |  |  |  |  |  |  |  |  |  |
| O=C1[C@H]2CCCC[C@H]2C(=O)N1CCCCN1CCN(c2nsc3ccccc23)CC1 | 5.5% (inactive) | 70.3% (active) | 25.8% (inactive) | 9% (inactive) | 88.1% (active) | 115% (active) | 99.8% (active) | 254 (inactive) |  |  |  |  |  |  |  |  |  |
| CCN1CC(CCN2CCOCC2)C(c2ccccc2)(c2ccccc2)C1=O (stereo not drawn) | 0.3% (inactive) | 11.2% (inactive) | -7% (inactive) | 3.1% (inactive) | 17% (inactive) | 13.5% (inactive) | 4.2% (inactive) | 250 (inactive) |  |  |  |  |  |  |  |  |  |
| NC1CCN(c2nc3c(cc2F)c(=O)c(C(=O)O)cn3-c2ccc(F)cc2F)C1 (stereo not drawn) | 3.3% (inactive) | 24.4% (inactive) | 3.6% (inactive) | 2.2% (inactive) | -9.3% (inactive) | -19.3% (inactive) | -39.1% (inactive) | 292 (inactive) | 0.9 (inactive) | 1.14 | 1.02 |  |  |  |  |  |  |
| COCc1c(C(C)C)nc(C(C)C)c(/C=C/[C@@H](O)C[C@@H](O)CC(=O)O)c1-c1ccc(F)cc1 | -0.8% (inactive) | 107% (active) | 107% (active) | 3.1% (inactive) | 112% (active) | 151% (active) | 98.6% (active) | 232 (inactive) |  |  |  |  |  |  |  |  |  |
| CC1(C)S[C@@H]2[C@H](N=CN3CCCCCC3)C(=O)N2[C@H]1C(=O)O | -1.6% (inactive) | -5.75% (inactive) | 4.4% (inactive) | -0.7% (inactive) | 15.1% (inactive) | -20.4% (inactive) | -12.8% (inactive) | 245 (inactive) |  |  |  |  |  |  |  |  |  |
| COC(=O)CCc1ccc(OCC(O)CNC(C)C)cc1 (stereo not drawn) | 6.9% (inactive) | -7.2% (inactive) | -8.1% (inactive) | -0.5% (inactive) | 18.6% (inactive) | 39.7% (inactive) | 16.8% (inactive) | 266 (inactive) |  |  |  |  |  |  |  |  |  |
| Cn1nnc2c(C(N)=O)ncn2c1=O | 6.3% (inactive) | -10.2% (inactive) | 26.7% (inactive) | -2.4% (inactive) | 1.9% (inactive) | -3.8% (inactive) | -1.4% (inactive) | 230 (inactive) | 1.08 (inactive) | 1.03 | 1.11 | 102% (inactive) | inactive | inactive | inactive | inactive | inactive |
| CCN1CCCC1CNC(=O)c1cc(S(=O)(=O)CC)c(N)cc1OC (stereo not drawn) | 0% (inactive) | -1.8% (inactive) | -11.8% (inactive) | -4.7% (inactive) | -1.4% (inactive) | 1.7% (inactive) | -1.4% (inactive) | 235 (inactive) | 1.01 (inactive) | 0.89 | 0.9 | 104% (inactive) | inactive | inactive | inactive | inactive | inactive |
